In PubChem BioAssay AID618 (Sanford-Burnham Center for Chemical Genomics, 2007):
Screen size: about 87,000 compounds; about 540 (0.62%) were called active. No rule for the calls is given here. For the sample, actives were picked, then their nearest neighbours and some compounds at random. Results with a measured potency or affinity are listed apart.

Assay: MT1-MMP gene expression reporter suppression – cell-based, luciferase reporter, luminescence (AID 618);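 also: actives suppress MT1-MMP promoter-driven transcription so potencies describe inhibitors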
Details: MT1-MMP promoter luciferase reporter cells

| Compound | outcome |
| --- | --- |
| Clc1cccc(-c2nc(-c3ccccn3)no2)c1 | active |
| c1ccc(N2CCN(c3nc4cc5c(cc4s3)OCCO5)CC2)cc1 | inactive |
| CC1CCCCC1NC(=O)C1CCN(S(=O)(=O)N2CCC3(CC2)OCCO3)CC1 (stereo unspecified) | inactive |
| O=C(CN(CC1CCCO1)C(=O)CCC(=O)Nc1nccs1)NCc1ccc2c(c1)OCO2 (stereo unspecified) | inactive |
| CSCCOC(=O)c1[nH]c2c(c1C)C(=O)CC(c1ccco1)C2 (stereo unspecified) | active |
| c1ccc(OCCSc2nnnn2-c2ccccc2)cc1 | inactive |
| Nc1ccc2oc(-c3cccs3)nc2c1 | inactive |
| Cc1csc(NC(=O)c2cc3c(s2)CCCCC3)n1 | inactive |
| COc1ccc(C(=O)NCCCN2CCCC2=O)cc1 | inactive |
| COC(=O)N1[C@H](C)C=C[C@]1(Cc1ccccc1)C(=O)O | active |
| CC(C)C(=O)N(Cc1cc2ccccc2[nH]c1=O)C(C)C | inactive |
| CCOC(=O)c1c(C)c(C(=O)Nc2ccc3c(c2)OCO3)c(C)n1C | inactive |
| CCOC(=O)c1ccc(CC(=O)c2oc3cc(O)ccc3c2C)o1 | inactive |
| CC(=O)c1c(C)[nH]c(C(=O)Nc2cc(C)ccc2C)c1C | inactive |
| Cc1ccc2c(c1)c1c3n2CCN(C(=O)Cn2c(-c4ccccc4)noc2=O)C3CCC1 (stereo unspecified) | inactive |
| CC1CN(Cc2nc3c(c(=O)[nH]c(=O)n3C)n2CC(N)=O)CC(C)O1 (stereo unspecified) | inactive |
| CCC1(N(C(C)=O)c2ccc(OC)cc2)C(=O)c2ccccc2C1=O | inactive |
| Cc1cc(C(=O)CN2C(=O)c3ccccc3C2=O)c(C)n1Cc1cccs1 | inactive |
| Cc1ccc2c(c1)c(=O)c1c3n2CCN(C(=O)CCl)C3CC1 (stereo unspecified) | active |
| CCOc1ccccc1C(=O)Nc1nnc(CC)s1 | inactive |
| COC(=O)/C=c1/sc2nc3ccccc3n2c1=O | inactive |

| Compound | outcome |
| --- | --- |
| CCOc1ccc(N(CC(=O)Nc2ccccc2C)S(=O)(=O)c2c(C)noc2C)cc1 | active |
| Cc1cc(Oc2ccc(C(C)(C)C)cc2)nc(N2CCOCC2)n1 | inactive |
| Cc1nc2cc(NC(=O)N3c4ccccc4CC3C)ccc2o1 (stereo unspecified) | inactive |
| Cc1ccc2c(c1)CCCN2C(=O)C1CCCO1 (stereo unspecified) | inactive |
| O=C(Nc1ccccc1C(=O)NCCCn1ccnc1)c1ccc(Cl)cc1Cl | inactive |
| COc1ccc(OC)c(NC(=O)C2CCCN2C(=O)OCc2ccccc2)c1 (stereo unspecified) | inactive |
| Nn1c(COc2ccccc2)nnc1SCc1cc(=O)[nH]c2ccccc12 | inactive |
| COC(=O)c1sc(S(=O)(=O)NCc2cccs2)c(C(=O)OC)c1C | inactive |
| CCOc1cccc(C(=O)Nc2nccs2)c1 | inactive |
| O=C(Nc1nnc(-c2ccco2)s1)c1ccccc1 | inactive |
| CCc1nnc(NC(=O)c2c(OC)cccc2OC)s1 | inactive |
| COc1ccc(C(c2sc3nc(C)nn3c2O)N2CC(C)OC(C)C2)cc1OC (stereo unspecified) | inactive |
| Cc1ccc(-n2nc3c(c2NC(=O)c2ccc(OC(C)C)cc2)CS(=O)C3)cc1 (stereo unspecified) | inactive |
| Cc1ccc(C)c(N(CC(=O)NC2CCCCC2)C(=O)CCC(=O)Nc2ccccn2)c1 | inactive |
| Cc1cccc(NC(=S)NNC(=O)CCn2nc(C)c([N+](=O)[O-])c2C)c1 | inactive |
| COCCn1c(C)cc(C2=NNC(=Nc3ccc(OC)cc3)SC2)c1C | inactive |
| CCOC(=O)c1c(N)sc(C(=O)Nc2ccc3c(c2)OCO3)c1C | active |
| CCOc1ccccc1-c1nnc(SCC(=O)Nc2ccccc2)o1 | inactive |
| Cc1ccc(CS(=O)(=O)CCC(=O)NCc2ccc3c(c2)OCO3)cc1 | inactive |
| Nc1ccc(-c2nc3ccc(-c4nc5ccccc5o4)cc3[nH]2)cc1 | inactive |
| COc1ccc(NS(=O)(=O)c2ccc(N)c(C(=O)O)c2)cc1 | inactive |

| Compound | outcome |
| --- | --- |
| COc1ccc(OC)c(S(=O)(=O)NCCO)c1 | inactive |
| Nc1nc(-c2cccc(Br)c2)cs1 | inactive |
| O=C(CCl)Nc1cccc(-c2cnc3ccccc3n2)c1 | active |
| COc1ccc(C(=O)NCCC2=CCCCC2)cc1OC | inactive |
| CC(C)Cn1c(N)c(S(=O)(=O)c2cccs2)c2nc3ccccc3nc21 | inactive |
| Cc1nn(C)cc1C1C2=C(CC(C)(C)CC2=O)OC2=C1C(=O)CC(C)(C)C2 | inactive |
| Cc1nnc2ccc(N3CCN(C(=O)c4ccccc4)CC3)nn12 | inactive |
| c1ccc(N2CCN(c3nc4cc5c(cc4s3)OCO5)CC2)cc1 | inactive |
| Cn1c(=O)c2c(ncn2CC(=O)N2CCN(c3ccccc3F)CC2)n(C)c1=O | inactive |
| CN(C)C(=O)CCc1nc(-c2ccc(C(C)(C)C)cc2)no1 | inactive |
| COCc1cc(C)nc2sc(C(=O)Nc3nccs3)c(N)c12 | inactive |
| O=C(NC1CC1)c1ccc(-c2nc3ccccc3s2)s1 | active |
| COc1cc(OC)cc(-c2cc3nc(C)c(CCC(=O)NC(C)CCc4ccco4)c(C)n3n2)c1 (stereo unspecified) | inactive |
| COc1ccc(-c2noc(CCC(=O)Nc3nc4ccccc4s3)n2)cc1 | inactive |
| COc1ccccc1Oc1ccc2c(c1)C(=O)N(c1cccc(O)c1)C2=O | inactive |
| Cc1ccc2cc3c(N)c(C(=O)N4CCOCC4)sc3nc2c1 | inactive |
| CCOc1ccccc1Nc1nc(N)nc(CN(C)C2CCCCC2)n1 | inactive |
| Cc1ccc(Nc2cc(C)nn2-c2nc(C)cc(=O)[nH]2)cc1 | active |
| COC(=O)c1sc(S(=O)(=O)N2CCCCC2)c(C(=O)OC)c1C | inactive |
